# High-throughput results: PubChem, National Center for Advancing Translational Sciences (NCATS)
# Most compounds without a hit are left out; they make up all but 12% or so of the library.
# HP1b chromo inh: blocks HP1-beta chromodomain binding to methylated histone tails; Potency, µM (top dose mostly 114 µM), inactives show at the highest dose activity change, negative = inhibition, actives largely listed as inhibitors; 390,000 compounds, 0.56% hits; AlphaScreen HP1-beta / biotin-H3K9me3 peptide binding; P83916; note: nearly all actives have a fitted effect of over 70% in size
#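 Compound inhibition of the preformed complex between 50 nM HP1-beta and 50 nM biotinylated H3K9me3 peptide was read by AlphaScreen. Buffer was PBS pH 7.4 with 0.01% Tween-20. Incubations ran 30 min at room temperature, with 10 ug/mL donor/acceptor beads.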
# JMJD2A Tudor inh: blocks the human JMJD2A Tudor domain; O75164; AlphaScreen JMJD2A-Tudor / H3K4me3 peptide binding; Potency, µM (top dose mostly 114 µM), inactives show at the highest dose activity change, negative = inhibition, usual class: inhibitors; 390,000 compounds, 4.4% hits; AID 504339; note: % is set by controls: 0 for no effect and ±100 for the full control effect; nearly all actives have a fitted effect of over 50% in size
# Target sequence (O75164 whole entry, looked up, the tested form may be a part): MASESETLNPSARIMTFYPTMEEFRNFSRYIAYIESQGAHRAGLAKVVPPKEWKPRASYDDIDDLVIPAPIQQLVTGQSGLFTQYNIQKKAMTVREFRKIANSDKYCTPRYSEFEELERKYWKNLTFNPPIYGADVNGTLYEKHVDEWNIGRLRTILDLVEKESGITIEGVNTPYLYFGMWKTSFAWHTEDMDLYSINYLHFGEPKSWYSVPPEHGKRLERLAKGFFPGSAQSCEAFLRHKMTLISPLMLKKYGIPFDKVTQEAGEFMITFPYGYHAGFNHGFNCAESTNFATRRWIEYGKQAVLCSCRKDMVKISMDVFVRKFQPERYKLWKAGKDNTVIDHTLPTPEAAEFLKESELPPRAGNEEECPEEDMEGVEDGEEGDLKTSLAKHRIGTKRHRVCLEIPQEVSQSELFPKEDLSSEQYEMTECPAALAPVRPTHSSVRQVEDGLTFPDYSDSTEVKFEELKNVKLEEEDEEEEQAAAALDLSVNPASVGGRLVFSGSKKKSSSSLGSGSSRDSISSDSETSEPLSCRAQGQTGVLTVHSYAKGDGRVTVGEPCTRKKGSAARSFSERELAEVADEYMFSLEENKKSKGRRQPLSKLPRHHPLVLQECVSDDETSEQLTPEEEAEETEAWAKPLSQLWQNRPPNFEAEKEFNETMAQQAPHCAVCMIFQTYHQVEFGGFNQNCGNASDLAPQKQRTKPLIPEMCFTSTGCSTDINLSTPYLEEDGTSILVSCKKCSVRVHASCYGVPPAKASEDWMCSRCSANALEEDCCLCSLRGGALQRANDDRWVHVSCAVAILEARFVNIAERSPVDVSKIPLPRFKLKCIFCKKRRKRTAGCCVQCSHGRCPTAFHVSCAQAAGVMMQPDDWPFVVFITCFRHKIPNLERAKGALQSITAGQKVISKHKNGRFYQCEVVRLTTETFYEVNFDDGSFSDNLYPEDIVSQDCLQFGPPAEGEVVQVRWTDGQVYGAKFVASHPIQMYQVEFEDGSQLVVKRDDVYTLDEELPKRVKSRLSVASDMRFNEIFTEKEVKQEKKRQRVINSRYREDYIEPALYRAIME
# G9a block: G9a (human) methyltransferase inhibition; Q96KQ7; G9a H3K9 monomethylation, AlphaScreen, 2 h; Potency, µM (titrated, usually from 102 µM), without a hit: at the top dose activity, negative = inhibition, hits mostly inhibitors; 350,000 compounds, 8.8% hits; AID 504332; note: % is set by controls: 0 for no effect and ±100 for the full control effect; nearly all actives have a fitted effect of over 75% in size
#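 G9a (20 nM) was preincubated 15 min with compound, then reacted 2 h at room temperature with 500 nM biotin-H3K9 peptide and 20 µM SAM. Monomethyl-H3K9 detected by AlphaScreen using anti-H3K9me1 antibody.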
# Sfp PPTase inh: inhibitors of Bacillus subtilis Sfp phosphopantetheinyl transferase; Potency, µM, for the others: largest response in the series, negative = inhibition, usual class: inhibitors; 310,000 compounds, 3.5% hits; Biochemical Sfp PPTase activity, qHTS; Q9F4F7;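 note: the enzyme is Sfp with the accession as filed and its product quenches rhodamine fluorescence; 0% = enzyme reaction without inhibitor and -100% = no enzyme wells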
#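 Compounds were incubated with enzyme (final 15 nM) for 15 min at room temperature before substrate addition started the reaction. Fluorescence at 525 nm excitation, 598 nm emission was recorded immediately and after 30 minutes.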
# L3MBTL1 block: blocks human L3MBTL1; AlphaScreen L3MBTL1–H3K9me1 peptide binding; 230,000 compounds, 0.66% hits; Potency, µM (series often up to 57.1 µM), for the others: at the highest dose activity, negative = inhibition, most hits filed as inhibitors; Q9Y468; note: % is set by controls: 0 for no effect and ±100 for the full control effect; nearly all actives have a fitted effect of over 60% in size
#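 AlphaScreen proximity signal between nickel-chelate acceptor and streptavidin donor beads (final 10 ug/mL) reports binding of 50 nM L3MBTL1 to 75 nM biotin-H3 K9me1 peptide; complex incubated with compounds 30 min at room temperature; cefsulodin titration as control.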
# BAZ2B inh: blocks human BAZ2B | Q9UIF8 | AlphaScreen BAZ2B-H3K14Ac peptide displacement | Potency, µM (series often up to 114 µM), for the others: at the top dose activity change, negative = inhibition, actives largely listed as inhibitors | 360,000 compounds, 4.4% hits; note: % is set by controls: 0 for no effect and ±100 for the full control effect; nearly all actives have a fitted effect of over 60% in size
#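 AlphaScreen luminescence quantifies BAZ2B engagement of H3K14Ac peptide; the protein and biotinylated peptide are both at 50 nM final, buffer PBS pH 7.4 with 0.01% Tween-20, all steps at room temperature.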
# Active calls of the source: *; u = inconclusive; x = not tested or not shown; ! = not confirmed by another sample; [ ] = remark or other dose. Calls come from the whole dose curve; as a rule, active = well fitted curve in the direction sought with a large enough effect; inconclusive = small, poorly fitted or top-dose-only effect, or another doubt; inactive = no such curve, though single readings can be large; an effect the other way counts as inactive or inconclusive. Potency is the fitted concentration of half-maximal effect.
SMILES,HP1b chromo inh,JMJD2A Tudor inh,G9a block,Sfp PPTase inh,L3MBTL1 block,BAZ2B inh
O=C(O)c1ccc(-n2cccc2/C=C2/SC(=O)N(CC(=O)N3CCCC3)C2=O)cc1,14.1µM*,10µM*,8.91µM*,-7.9%,x,8.91µM*
O=C(C#Cc1ccccc1)c1cccc([N+](=O)[O-])c1,20.1%,-13.6%,3.55µM*,-24.2%,x,u
CCCCOc1ccc(C(=O)N(Cc2ccc(N(C)C)cc2)Cc2ccco2)cc1,u,20µM*,11.2µM*,x,x,10µM*
CCn1c(=O)c(C(=O)CN2CCN(S(=O)(=O)c3ccc(C)cc3C)CC2)c(N)n(Cc2ccccc2)c1=O,23.6%,-21.4%,44.7µM*,14.6%,-5.5%,-30.6%
CCc1nnc(NS(=O)(=O)c2ccc(NC(=O)/C=C/C(=O)O)cc2)s1,56.6%,-12.9%,x,50.1µM*,1.7%,u
O=C(Nc1cccc(F)c1)N1CC2(CCN(C(=O)c3ccncc3)CC2)C1,x,x,1.1%[12.7 µM],15.4%,x,x
CCC(c1nnnn1Cc1ccc2c(c1)OCO2)N1CCN(c2ccc(OC)cc2)CC1 (stereo not drawn),-42.0%,u,39.8µM*,0.5%,-28.0%,31.6µM*
CC(=O)c1ccc(NC(=O)Nc2sc3nc4n(c(=O)c3c2C)CCC(C)CC4)cc1 (stereo not drawn),21.3%,-21.1%,-35.2%[59 µM],x,x,-14.7%
CCOC(=O)c1ccc(-n2c(=S)sc3c(=O)[nH]c(C)nc32)cc1,-39.4%,u,1.78µM*,12.6µM*,-2.4%,-4.3%
Cc1cc(Cl)c(OCCCn2cncn2)c(Br)c1,59.7%,-10.1%,8.9%[12.7 µM],12.8%,-9.9%,-0.2%
CSCC(=O)N1CCC(n2nccc2NC(=O)c2ccc3c(c2)OCO3)CC1,7.6%,u,44.7µM*,18.7%,x,0.6%
CN(C)c1ccnc2c[cH-]cc12.[Fe].c1ccc(-[c-]2[c-](-c3ccccc3)[c-](-c3ccccc3)[c-](-c3ccccc3)[c-]2-c2ccccc2)cc1 (stereo not drawn),3.16µM*,3.98µM*,u,-24.4%,x,1.58µM*
O=C(CSc1ccc2c(c1)OCCO2)NCc1ccco1,24.0%,-16.7%,50.1µM*,35.5µM*,-6.3%,u
O=C(NCC1CCCO1)c1ccc(C(=O)NCC2CCCO2)cc1 (stereo not drawn),33.1%,-10.1%,u,11.1%,-4.3%,-1.8%
O=C(CSc1nc(Cc2ccccc2)nc2ccccc12)c1ccc2c(c1)OCCO2,16.1%,5.0%,u,-13.7%,-5.1%,-0.7%
C=CCn1c(SCc2ccccc2)nc2scc(-c3ccc(C)o3)c2c1=O,13.9%,-1.4%,71.2%[59 µM],28.2µM*,-3.2%,-32.2%
CCCCN(C)C(=O)C1CCN(Cc2cccnc2)CC1,u,28.2µM*,14.1µM*,-17.4%,-7.7%,79.4µM*
COc1cccc(CNC(=O)Cn2c(C)c3cnn(-c4ccccc4)c(=O)c3c2C)c1,25.3%,-4.4%,8.3%[59 µM],x,x,1.0%
CC(C)n1ncc(N2CCOCC2)c(Cl)c1=O,-0.3%,-7.0%,-5.5%,8.7%,x,-0.5%
O=C(CN1CCN(Cc2ccc(Cl)cc2)CC1)N/N=C/c1ccccc1F,46.5%,-7.3%,6.4%,7.8%,-0.2%,-6.0%
COc1ccc2nc(N=Nc3ccc(N(C)C)cc3)sc2c1,-35.3%,u,22.4µM*,-0.9%,u,u
Cc1ccc2c(C(=O)CCl)c(C)[nH]c2c1,62.7%,-2.2%[11.4 µM],4.1%[12.7 µM],17.4%,x,-15.7%
COc1ccc(OC)c(NC(=O)c2c(NCc3ccc(N(C)C)cc3)sc3c2CCCC3)c1,-25.3%,11.2µM*,12.6µM*,x,x,11.2µM*
c1ccc(-n2cnc3ccccc32)cc1,52.3%,5.2%,4.7%,5.2%,x,12.4%
COc1ccc(C(=O)/C=C/c2cn(CC(O)CN(CC(C)C)CC(C)C)c3ccccc23)cc1OC (stereo not drawn),29.1%,-34.2%,-5.2%[59 µM],x,x,-17.7%
SMILES,HP1b chromo inh,JMJD2A Tudor inh,G9a block,Sfp PPTase inh,L3MBTL1 block,BAZ2B inh
O=C(Nc1ccc2c(c1)OCCO2)c1ccccc1F,-3.3%,-26.7%[11.4 µM],25.5%[59 µM],-11.2%,2.9%,10.1%
O=C(Oc1ccc(Cl)c2cccnc12)c1ccco1,41.9%,-17.6%,u,14.4%,x,50.1µM*
COc1cccc(Nc2nc(-c3sc(C)nc3C)cs2)c1,-11.2%,u,x,-28.9%,-4.2%,u
Cc1ccc(NC(=O)CSc2ccc(Br)cc2)cc1S(=O)(=O)N1CCOCC1,-3.5%,-1.7%,0.0%[59 µM],x,5.6%,5.0%
CCOC(=O)c1cnc(-n2nc(C)cc2C)nc1Nc1ccc(C)cc1,39.7%,-22.2%,u,2.4%,-4.6%,-8.7%
O=C(O)c1ccccc1CC(CCc1ccccc1)C(=O)O (stereo not drawn),-9.4%[57 µM],10µM*,x,x,x,x
CCc1ccc(/C=N/NC(=S)NCCc2ccccc2)cc1,-6.5%,-14.9%,0.7%[59 µM],8.2%,x,12.7%
Cn1ccnc1SC(=O)N1c2ccccc2Sc2ccccc21,2.5%,20µM*,u,8.9%,x,u
N#Cc1nc(Nc2cccc(Br)c2)nc(NC2CCCC2)n1,x,-16.4%,x,x,x,x
CCOc1ccc(Cc2nn[nH]n2)cc1,22.0%,-12.3%[11.4 µM],u,-9.6%,3.2%,5.5%
O=C1c2ccccc2COc2ccc(O)cc21,8.7%,-12.3%,-9.6%[12.7 µM],4.7%,-4.2%,-33.3%
Nc1cc2nc[nH]c2cc1N,41.3%,50.1µM*,17.8µM*,6.4%,-12.7%,28.2µM*
Cc1cc(C=O)c(C)n1-c1cc(C(=O)O)cc(C(=O)O)c1,25.1µM*,u,x,3.1%,5.01µM*,17.8µM*
Cc1nc(NC(=S)NC(=O)c2cncc(Br)c2)ccc1Br,6.3%,17.8µM*,x,u,17.2%,-27.7%
CC(=O)Nc1nnc(SCC(=O)NCC2CCCO2)s1 (stereo not drawn),26.6%,-8.8%,u,-0.5%,17.2%,57.3%
CCOc1ccc2c(ccc(/C=C/c3cc(C)c4cccnc4c3O)[n+]2C)c1,u,10µM*,x,x,x,x
O=C(COC(=O)CNC(=O)c1cccc(Br)c1)Nc1nnc(-c2ccccc2)o1,29.6%,-2.9%,-13.3%[12.7 µM],x,12.7%,11.8%
Cc1cccc(C)c1NC(=O)N1C(C(=O)O)CSC1C(=O)O (stereo not drawn),-6.0%,17.8µM*,u,-9.8%,19.9%,u
COc1ccc(NC(=O)NC(C(F)(F)F)C(F)(F)F)cc1,30.8%,2.0%,-28.5%[12.7 µM],9.2%,x,5.1%
COc1ccc(C(CNC(=O)c2cncc(Br)c2)N(C)C)cc1 (stereo not drawn),46.8%,-9.4%,u,11.0%,x,-3.1%
CC(=O)Nc1ccc(NC(=O)CSc2nc(C)nc3sc(C)c(C)c23)cc1,35.5%,-5.3%[11.4 µM],u,-27.6%,-2.9%,-16.1%
Cc1ccc(CSCC(=O)N/N=C/c2ccc(OCC(=O)Nc3ccc(C)cc3)cc2)cc1,1.2%,u,17.8µM*,-11.5%,x,u
CCN(CC)C(=O)Cn1c(=O)nc(-c2ccccc2F)c2cc(Cl)ccc21,3.8%,-7.9%,1.3%[59 µM],x,x,-0.8%
